# Assay outcomes: PubChem, several laboratories
# Rows were chosen to be rich in hits. Some 4.1% of all compounds tested hit in one or more screens of this group.
# Mdm2 MdmX PPI – inhibitors of human Mdm2-MdmX association, primary screen, cell-based, luminescence, split luciferase, SaOS-2, uHTS; Protein Mdm4 (Homo sapiens) + E3 ubiquitin-protein ligase Mdm2 (Homo sapiens), …; SaOS-2 split-luciferase Mdm2/MdmX complementation; inhibition, % at 8 µM; hit rate 3% among 330,000; AID 485346, 2010;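 active means inhibition of at least 50% at 8 µM in the primary screen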
# A1 inh – caspase 3/7 activation in MEF A1-2A-BIM cells, primary screen, A1 inhibitor project, cell-based, luminescence, HTS; Caspase-Glo 3/7 luminescence, 3 h; percent of clofoctol response, vehicle zero; caspase activation, % (no concentration beside the values); hit rate 0.066% among 330,000; AID 2462, 2010;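 active means over half of replicate activation scores above 10%, or exactly half above 10 with the replicate mean above 10; inconclusive means replicate mean below 10 yet half the replicates above 10; inactive means over half of replicates below 10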
# aSyn UTR inh – MLPCN primary screen, SNCA 5' untranslated region; alpha-synuclein 5'UTR reporter, inhibitor activity; inhibition, % (tested at 7.5 µM); hit rate 0.82% among 300,000; AID 1813, 2009; in the data active means inhibition above about 60%; inconclusive means no clear call, values can overlap the other calls;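 further: H4 neuroglioblastoma cells stably carrying SNCA 5'UTR luciferase fusion; 0% = DMSO wells and 100% = positive control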
# CSC inhib – cancer stem cell viability inhibitors, primary screen, luminescence; cancer stem cell-like cells viability; inhibition, % at 7.5 µM; hit rate 1.1% among 300,000; in the data active means inhibition above about 75%; inconclusive means no clear call, values can overlap the other calls; tested in HMLE shEcad cells
# Beta cell apopt – inhibitors of cytokine-induced beta cell apoptosis, primary screen, luminescence; AID 435005, 2010; protection from apoptosis, % (test concentration not listed); INS-1E cytokine-induced death, ATP luminescence, 48 h; percent of positive-control rescue, neutral wells zero; hit rate 0.8% among 300,000;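 active means Every replicate reaches about 75%, or at least half do and their mean reaches it too, limit read from the data; inconclusive means At least half of replicates reach the limit but their mean does not; inactive means Under half of replicates reach the limit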;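 further: 0% = cytokine-treated negative control wells and 100% = positive control rescue; higher means more ATP so stronger rescue from cytokine killing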
# Mdm2 MdmX conf – Mdm2-MdmX complex disruptors, retested hits, confirmation, luminescence, single concentration; AID 489028, 2010; inhibition, % at 8 µM; hit rate 55% among 10,000; Mdm2-MdmX binding, luminescent assay; shares compounds with Mdm2 MdmX PPI; in the data active means inhibition above about 40%
# FLuc counter – full-length luciferase signal inhibition, confirmation, counter-screen for Mdm2/MdmX interaction inhibitor project, cell-based, single concentration, SaOS-2. shares compounds with Mdm2 MdmX PPI. inhibition, % at 8 µM. AID 504607, 2011. SaOS-2 full-length luciferase counterscreen, luminescence. hit rate 77% among 6,200;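 active means mean inhibition at 8 µM reaching about 37%, which flags the compound as non-specific, limit read from the data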;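 further: p53-null SaOS-2 cells with luciferase driven by a doxycycline-inducible promoter; compound on cells about two nights before reading with doxycycline added after day one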
# Active calls of the source: *; ? = inconclusive; / = not tested or not shown; + = active, no number.
SMILES,Mdm2 MdmX PPI,A1 inh,aSyn UTR inh,CSC inhib,Beta cell apopt,Mdm2 MdmX conf,FLuc counter
O=C1/C(=C/c2cccc(Cl)c2)SC(=S)N1CCC(=O)N1CCCCC1CCO (centres undefined),63*,0,-18,5,/,41*,39*
O=C(CN1C(=O)NC2(CCCCCC2)C1=O)NCc1ccccc1,23,0,/,-20,4,/,/
CC(C)(C)OC(=O)N[C@H](/C=C/c1ccccc1)C(=O)OC(C)(C)C,-3,1,/,-2,-6,/,/
Cc1cc(N/N=C/c2c(O)ccc3ccccc23)nc(-c2ccccc2O)n1,61*,0,72*,42,89*,53*,39*
CCc1nnc(NC(=O)CSc2nc(-c3ccccc3)nc3ccccc23)s1,78*,-1,-10,7,-1,50*,90*
Nc1nc(C2CCOCC2)cs1,20,0,-20,0,-3,/,/
CCn1c(-c2ccccc2)c(C(=O)CCl)c2ccccc21,98*,0,14,1,?,10,/
Cc1cccc(NC(=O)[C@H](Cc2c[nH]c3ccccc23)NC(=O)[C@@H]2Cc3ccccc3CN2)c1,95*,1,32,42,/,79*,27
CCOC(=O)c1cccc(C2=CC(=O)CC(C)(C)C2)c1,-10,1,/,-7,5,/,/
Cc1cc(-c2ccc(S(=O)(=O)N(C)c3ccc(C)c(C)c3)s2)on1,56*,1,0,71,15,54*,47*
Cc1ccc(S(=O)(=O)NCC(=O)OCc2nnc(-c3ccccc3)o2)cc1,25,0,5,6,-1,/,/
CC(C)(C)c1ccc(-c2cn(-c3ccc(Br)cc3)c3[n+]2CCCS3)cc1,/,/,-8,/,/,/,/
CCCOc1ccc(C(F)(F)F)cc1NC(=O)c1cc(C)on1,14,0,/,/,5,/,/
CCOC(=O)N1CCC(NC(=O)c2ccc3c(c2)N=C(C)c2c(C)ccc(C)c2S3)CC1,68*,0,37,54,21,64*,89*
Brc1cccc(-c2nc3cccnc3nc2-c2cccc(Br)c2)c1,13,2,-7,26,10,/,/
COc1ccc(-c2nc3ccc(Cl)cn3c2NC2CCCCC2)cc1SC1CCCCC1,43,/,/,/,/,/,/
COc1ccc(-c2cc(C(=O)Nc3ccc4c(c3)OCO4)no2)cc1OC,22,0,-18,17,5,/,/
Cc1cccc(-c2cc3nc4c(c(N5CCOCC5)n3n2)CCCC4)c1,65*,-3,-114,-6,2,33,/
CN(C)c1ccc(/C=C2\Oc3ccc(C#Cc4cccc(N)c4)cc3C2=O)cc1,43,-1,/,17,13,/,/
CO/N=C/C(=N\Nc1ccc(OC)cc1)C(=O)c1ccc(OC)cc1,55*,0,-71,39,18,52*,100*
COc1ccc(/C=C/C(=O)N(C)CC(=O)Nc2cccc(F)c2)cc1S(=O)(=O)N1CCCCC1,52*,/,/,/,/,55*,69*
CN(C)C(=O)c1cc(C(=O)c2ccc(C(F)(F)F)cc2)c[nH]1,-29,0,-151,/,/,/,/
O=C(Nc1nc2cc3c(cc2s1)OCCO3)c1ccco1,71*,-1,66*,-1,35,68*,74*
O=C(NCCOc1ccccc1)c1cccc2c1C(=O)c1ccc(Cl)cc1S2(=O)=O,16,0,/,-13,-7,/,/
O=C(COc1ccc(-c2ccccc2)cc1)N1CCN(S(=O)(=O)Cc2ccccc2)CC1,57*,1,18,52,1,59*,75*
SMILES,Mdm2 MdmX PPI,A1 inh,aSyn UTR inh,CSC inhib,Beta cell apopt,Mdm2 MdmX conf,FLuc counter
CC1=CC(C)(C)N(S(=O)(=O)c2ccc(C)cc2)c2ccccc21,64*,0,41,/,/,64*,88*
O=S(=O)(Nc1ncnc2scc(-c3ccc(F)cc3)c12)c1cc(F)ccc1F,-23,0,13,32,3,/,/
N/C(=N\OC(=O)N1c2ccccc2Sc2ccccc21)c1ccccc1,20,0,-19,1,10,/,/
Cc1nc(-n2[nH]c3c(c2=O)CCCC3)[nH]c(=O)c1Cc1ccccc1,58*,0,90*,13,-6,64*,31
O=C(CN1C(=O)/C(=C/c2cccc(Br)c2)SC1=S)N1CCCC1,62*,1,-4,49,-21,76*,63*
CC(C(=O)O)n1c2ccccc2c2cnn(C)c(=O)c21 (centres undefined),-4,0,1,5,0,/,/
O=C(N/N=C1/CCCc2ccccc21)c1cc([N+](=O)[O-])cc([N+](=O)[O-])c1,67*,0,15,-10,4,30,94*
CCN(CC)CCNC(=O)c1ccc(NC(=O)c2cc(-c3ccco3)nc3ccccc23)cc1,55*,0,24,-6,12,22,/
Cc1onc(-c2ccccc2)c1C(=O)Nc1nnc(CC(C)(C)C)s1,12,1,21,-30,-6,/,/
COc1cccc(NC(=O)/C=C/c2ccco2)c1,-116,-8,-158,-1,-1,/,/
O=C(Nc1c(F)cccc1F)c1cnc(N2CCN(c3ccccn3)CC2)c2ccccc12,57*,0,-7,20,11,32,/
COc1ccccc1-c1cn[nH]c1-c1ccc(OCc2ccc(F)cc2)cc1O,30,2,-3,?,8,/,/
Cc1ccc(S(=O)(=O)N[C@@H](Cc2ccccc2)C(=O)CCl)cc1,80*,0,/,55,-7,35,63*
CCN(CC)c1ccc2nc3ccc(N)cc3[n+](-c3ccccc3)c2c1,92*,/,/,/,/,93*,24
Cc1ccc(N2CC(C(=O)Nc3nccs3)CC2=O)cc1Cl (centres undefined),84*,-1,7,57,35,69*,+
